The record followed here is PubChem BioAssay (NCATS).

Assay [1] concerns the target Glutathione peroxidase 1 (Homo sapiens) (UniProt P07203). The experiment in a line: Primary qHTS Assay for Inhibitors of Recombinant Selenoprotein Glutathione Peroxidase 1 (GPX1) (AID 1845191). For activity, negative = inhibition: % is set by controls: 0 for no effect and ±100 for the full control effect. Note: nearly all actives have a fitted effect of over 65% in size. A digest of the protocol:
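NADPH consumption tracked by fluorescence at 340/450 nm between t=0 and t=15 min, room temperature. Final mix: 10 nM GPX1, 100 nM glutathione reductase, 1 mM GSH, 0.5 mM NADPH, 0.5 mM cumene hydroperoxide, 0.01% BSA; 30 min compound–enzyme preincubation.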
(In qHTS, concentration-response curves come from the screen itself.)

Assay [2] deals with Phospholipid hydroperoxide glutathione peroxidase GPX4 (Homo sapiens) (UniProt P36969). The assay can be described thus: Primary qHTS Assay for Inhibitors of Recombinant Selenoprotein Glutathione Peroxidase 4 (GPX4) (AID 1845192). For activity change, negative = inhibition: series mostly up to about 50 µM; % is set by controls: 0 for no effect and ±100 for the full control effect. Note: nearly all actives have a fitted effect of over 65% in size. Summed up:
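NADPH consumption followed by fluorescence at 340/450 nm, t=0 and after 15 min at room temperature. Reaction started with cumene hydroperoxide (0.5 mM final) after 30 min compound–GPX4 preincubation; final 200 nM GPX4, 100 nM GR, 1 mM GSH, 0.5 mM NADPH.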

In assay [3] the test system is Nanoluciferase (engineered Oplophorus gracilirostris luciferase). The experiment in a line: Primary Nanoluciferase (NLuc) qHTS assay for identification of artifact compounds. (AID 1845222).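 For activity, negative = inhibition: series mostly up to about 54 µM; 0% = DMSO and -100% = no enzyme.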 Note: potency is the fitted concentration of half-maximal effect. A digest of the protocol:
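Luminescence from secreted NLuc (filtered, 1:55-diluted S16 cell medium) read 5 min after Nano-Glo substrate; compounds preincubated 15 min, RT. Hill fits of inhibition normalized to DMSO and no-enzyme.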

Assay [4] in a line: Primary redox qHTS assay for identification of artifact compounds. (AID 1845223).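 Note: 0% = DMSO and 100% = reference compound.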 Summed up:
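Redox-cycling detection via DTT (250 uM final) oxidation coupled to Amplex Red (25 uM)/HRP (250 mU/mL) in HBSS. 15 min preincubation plus 30 min after DTT, room temperature. Ex/Em 525/598 nm; 4-parameter Hill fit against DMSO and 10 uM DA3003.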

The target of assay [5] is Luciferin 4-monooxygenase (Photinus pyralis) (UniProt P08659). The assay can be described thus: Primary firefly luciferase (FLuc) qHTS assay for identification of artifact compounds. (AID 1845220).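 For activity change, negative = inhibition: series mostly up to about 54 µM; plate controls were DMSO vehicle for no effect and no enzyme for full effect.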 Note: nearly all actives have a fitted effect of over 60% in size. Note: potency is the fitted concentration of half-maximal effect. A digest of the protocol: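 Compounds sat 15 min at room temperature with 10 uM luciferin and 10 uM ATP (pH 7.6 Tris acetate). Firefly luciferase (10 nM final) was then added, and luminescence was read 5 min later. Data normalized to no-enzyme and DMSO controls were Hill-fitted.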

A short description of assay [6]: Primary fluorescence-based thiol-reactive (MSTI) qHTS assay for identification of artifact compounds. (AID 1845221).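 For activity change, negative = thiol reactive: series mostly up to about 54 µM; thiol-reactive compounds lower the probe fluorescence signal.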 Note: nearly all actives have a fitted effect of over 65% in size. Note: potency is the fitted concentration of half-maximal effect. A digest of the protocol:
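Thiol-reactive compounds detected by quenching of 4 uM MSTI fluorescence (525/598 nm) after 1 h room-temperature dark incubation in PBS pH 7.4, 2% DMSO. qHTS titration; percent inhibition Hill-fitted against Acetyl-MSTI/MSTI controls.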

Values without a mark were called inactive. Inconclusive results are not listed. Activity calls are given as the source filed them. Calls come from the whole dose curve; as a rule, active = well fitted curve in the direction sought with a large enough effect; inconclusive = small, poorly fitted or top-dose-only effect, or another doubt; inactive = no such curve, though single readings can be large; an effect the other way counts as inactive or inconclusive.

Phospholipid hydroperoxide glutathione peroxidase GPX4 (Homo sapiens), sequence (P36969 whole entry, looked up): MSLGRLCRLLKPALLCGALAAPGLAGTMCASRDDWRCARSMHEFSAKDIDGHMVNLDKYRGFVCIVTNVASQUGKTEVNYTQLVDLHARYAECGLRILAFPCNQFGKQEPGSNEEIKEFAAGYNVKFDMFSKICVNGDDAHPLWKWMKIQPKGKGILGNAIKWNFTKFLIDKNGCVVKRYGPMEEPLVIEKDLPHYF
Glutathione peroxidase 1 (Homo sapiens), sequence (P07203 whole entry, looked up): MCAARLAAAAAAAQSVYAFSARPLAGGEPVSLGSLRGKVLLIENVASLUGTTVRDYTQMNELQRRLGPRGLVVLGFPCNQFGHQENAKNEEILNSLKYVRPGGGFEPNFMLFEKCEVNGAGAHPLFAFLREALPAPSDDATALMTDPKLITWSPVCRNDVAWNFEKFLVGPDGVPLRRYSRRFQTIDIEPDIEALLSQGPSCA

With `COc1cncc(C#Cc2ccccn2)c1`, the Potency result in assay [1], in assay [2], in assay [3] and in assay [4] was “inactive” each time.
On to `CCOC(=O)c1ccc(NC2CCCCC2)c(N)c1`, for which the Potency entry in assay [1], in assay [2], in assay [3] and in assay [4] was “inactive” in each case.
`COC(=O)C[C@H]1C(C)(C)[C@H](OC(=O)C(C)C)C2CC3=C4CC(=O)O[C@@H](c5ccoc5)[C@]4(C)CCC3[C@@]1(C)C2=O` (some centres not stated): the Potency result in assay [1], in assay [5], in assay [6] and in assay [3] was “inactive” each time.
In the case of `O=C(O)CCc1ccc(NCc2cccc3c2CCCN3CCOc2ccccc2)cc1F`, the Potency result in assay [1], in assay [5] and in assay [3] was “inactive” in each case. The Potency in assay [6] was 1.5 µM (active).
`CC1OC(OC2C(OC3C(O[C@H]4CC[C@@]5(C)C(CC[C@]6(C)C5CC=C5C7CC(C)(C)CC(O)[C@]7(C)CC[C@]56C)C4(C)C)OC(C(=O)O)C(O)C3O)OCC(O)C2O)C(O)C(O)C1O` (some centres not stated): the Potency result in assay [1] and in assay [2] was “inactive” in each case. The activity change, negative = thiol reactive in assay [6] is 167% [at 11.5 µM]. Besides, in assay [3], the activity, negative = inhibition is 4.85% [at 11.6 µM]. The redox activity (% of DA3003) in assay [4] was 9.66% [at 11.5 µM].
With `COc1ccc([C@H]2OC[C@H]3[C@@H]2CO[C@@H]3c2ccc(O[C@@H]3O[C@H](CO)C(O)[C@H](O)[C@H]3O)c(OC)c2)cc1OC` (some centres not stated), the Potency entry in assay [1], in assay [2], in assay [6], in assay [3] and in assay [4] was “inactive” throughout.
`CC1=CC(=O)CC(C)(C)[C@@]1(O)/C=C/C(C)O[C@@H]1O[C@H](CO)[C@@H](O)[C@H](O)[C@H]1O` (some centres not stated): the Potency result in assay [1], in assay [2], in assay [6], in assay [3] and in assay [4] was “inactive” throughout.
Consider `O=C(O)[C@H]1Cc2ccccc2CN1`, for which, in assay [1], the outcome is “inactive [at 4.49 µM]”. In addition, in assay [2], the activity change, negative = inhibition was 3.24% [at 4.52 µM]. Also, the activity change, negative = thiol reactive in assay [6] is -3.73% [at 6.41 µM]. The activity, negative = inhibition in assay [3] was 0% [at 6.45 µM]. Moreover, the redox activity (% of DA3003) in assay [4] was -3.86% [at 6.41 µM].
As for `COc1ccc2c(c1)C=C1Cn3c-2c(C2CCCCC2)c2ccc(cc23)C(=O)NS(=O)(=O)N(C)CCOCCN(C)C1=O`, the Potency result in assay [1], in assay [5], in assay [6] and in assay [3] was “inactive” in each case.
On to `C/C=C(\C)C(=O)OC[C@H]1O[C@H](O[C@H]2O[C@H](CO)[C@@H](O)[C@H](O)[C@H]2O[C@@H]2O[C@H](CO)[C@@H](O)[C@H](O)[C@H]2O)[C@H](O[C@@H]2O[C@H](CO)[C@@H](O)[C@H](O)[C@H]2O)[C@@H](O)[C@@H]1O`, for which the Potency entry in assay [1], in assay [2], in assay [6], in assay [3] and in assay [4] was “inactive” throughout.
For `O=C(/C=C/c1ccc(O)cc1)OC[C@@]1(O)C=C[C@@H]2C(C(=O)O)=CO[C@@H](O[C@@H]3O[C@H](CO)[C@@H](O)[C@H](O)[C@H]3O)[C@@H]21`, the Potency entry in assay [1], in assay [2], in assay [3] and in assay [4] was “inactive” throughout. The Potency in assay [6] is 5.19 µM (active).
In the case of `COc1ccc(-c2ccn(CC[C@](C)(C(=O)NO)S(C)(=O)=O)c(=O)c2)c(F)c1`, the Potency result in assay [1], in assay [2], in assay [3] and in assay [4] was “inactive” in each case.
`O=C(O)/C=C/c1ccc2occc2c1O[C@@H]1O[C@H](CO)[C@@H](O)[C@H](O)[C@H]1O`: the Potency entry in assay [1], in assay [2], in assay [3] and in assay [4] was “inactive” in each case.
For `COc1c2ccoc2nc2c(OC)c(O[C@@H]3O[C@@H](C)[C@H](O)[C@@H](O[C@@H]4O[C@H](CO)[C@@H](O)[C@H](O)[C@H]4O)[C@H]3OC(C)=O)ccc12`, the Potency entry in assay [1], in assay [5], in assay [6] and in assay [3] was “inactive” in each case.
`O=C(Nc1cc(-c2ccccc2)nn1-c1ccccc1F)c1ccc([N+](=O)[O-])cc1`: the Potency entry in assay [1], in assay [5], in assay [3] and in assay [4] was “inactive” each time.
Turning to `CC1=C2CC(O)(C(C)(C)O)C(O[C@@H]3O[C@H](CO)[C@@H](O)[C@H](O)[C@H]3O)CC(C)C2CC1=O` (some centres not stated), the Potency entry in assay [1], in assay [5], in assay [3] and in assay [4] was “inactive” each time. Besides, the Potency in assay [6] is 3.67 µM (active).
With `O=C(Cc1ccc(Cl)cc1)Nc1cnccc1C(=O)O`, the Potency entry in assay [1], in assay [5], in assay [6] and in assay [4] was “inactive” each time. Moreover, the Potency in assay [3] is 9.53 µM (active).
Take `CCC(C)/C=C(C)/C=C/C1=CC2=CC(=O)C(C)(O)C(OC(C)=O)C2CO1` (configuration not stated): the Potency entry in assay [1], in assay [5] and in assay [3] was “inactive” throughout.
As for `CC(C)(Oc1ccc(-c2nc3cc(Cl)ccc3s2)cc1)C(=O)O`, the Potency entry in assay [1], in assay [6] and in assay [4] was “inactive” throughout. Also, in assay [5], the Potency is 2.39 µM (active).
For `COc1ccc(-n2c(SCC#N)nc3sc4c(c3c2=O)CCCC4)cc1`, the Potency entry in assay [1], in assay [5], in assay [6], in assay [3] and in assay [4] was “inactive” throughout.
As for `CCOC(=O)CSc1nc2c(sc3ccccc32)c(=O)n1CCCN1CCCC1`, the Potency entry in assay [1], in assay [5], in assay [6], in assay [3] and in assay [4] was “inactive” each time.
Turning to `C[C@]1(OC(=O)/C=C\c2ccc(O)cc2)C[C@@H](O)[C@]2(O)C=CO[C@@H](O[C@@H]3O[C@H](CO)[C@@H](O)[C@H](O)[C@H]3O)C12` (some centres not stated), the Potency entry in assay [1], in assay [5], in assay [3] and in assay [4] was “inactive” in each case.
On to `COc1cc(C(=O)OC[C@H]2O[C@@H](OC(C)(C)C(=O)O)[C@H](O)[C@@H](O)[C@@H]2O)cc(OC)c1O`, for which the Potency entry in assay [1], in assay [5], in assay [6], in assay [3] and in assay [4] was “inactive” each time.
Regarding `COc1ccc(CCc2nc3cc(-c4c(C)noc4C)ccc3n2C[C@H](C)N2CCOCC2)cc1Cl`, the Potency entry in assay [1], in assay [5], in assay [6], in assay [3] and in assay [4] was “inactive” in each case.
Consider `N[C@@H](CCNCc1ccc(Cl)cc1)C(=O)N1CCCCC1`, for which the Potency result in assay [1], in assay [5], in assay [6], in assay [3] and in assay [4] was “inactive” throughout.
